# “And” between values parts separate entries of the source, which are not always exact repeats. Equal values may be shown once. Inconclusive results are not listed. Where a call stands in place of a potency, no number is given. A structure can be active in one record and inactive in another. The source made the active and inactive calls. The call rests on the fitted dose curve.
# Assay: qHTS assay to identify small molecule agonists of the hypoxia (HIF-1) signaling pathway - cell viability counter screen (AID 1224844); further: nearly all actives have a fitted effect of over 50% in size
# Settings: HRE-bla ME-180 viability, CellTiter-Glo luminescence, 17 h; series mostly up to 76.8 µM
# Summary of the method: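 Viability counter screen: HRE-bla ME-180 cells plated 5 hrs before compound addition, treated 17 hrs at 37C and 5% CO2, then CellTiter-Glo added after the FRET reporter read; luminescence after 30 min.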
# Potency means the concentration at half of the fitted maximal effect.
row,Structure (SMILES),Potency
1,O=[N+]([O-])c1ccc(Cl)c([N+](=O)[O-])c1,19.8 µM (active) and 13.8 µM (active)
2,CC1(C)C(C(=O)OC(C#N)c2cccc(Oc3ccccc3)c2)C1(C)C (centres undefined),inactive
3,O=C1C(Cl)=C(Cl)C(=O)c2ccccc21,7.79 µM (active)
4,Nc1ccc([N+](=O)[O-])cc1N,21.9 µM (active) and inactive
5,CCN(CC)C(=O)C(C)Oc1cccc2ccccc12 (centres undefined),inactive
6,CC(C)(O)C#N,inactive
7,CCCCCCCC[N+](C)(CCCCCCCC)CCCCCCCC,15.5 µM (active) and 9.79 µM (active) and 19.5 µM (active)
8,c1ccc2c(c1)Nc1ccccc1S2,inactive
9,O=C(O)CF,inactive
10,CC(C)=CC1C(C(=O)OCc2cccc(Oc3ccccc3)c2)C1(C)C (centres undefined),inactive
11,C[N+](C)(C)CC(=O)O,inactive
12,CCOP(=S)(OCC)SCn1c(=O)oc2cc(Cl)ccc21,inactive
13,CCC1(c2ccc(N)cc2)CCC(=O)NC1=O (centres undefined),inactive
14,N#Cc1c(Cl)c(Cl)c(Cl)c(C#N)c1Cl,3.03 µM (active) and 3.09 µM (active)
15,CCC[CH2][Sn]([Cl])([CH2]CCC)[CH2]CCC,310 nM (active) and 1.1 µM (active)
16,C=CC(=O)OCC(CC)(COC(=O)C=C)COC(=O)C=C,20 µM (active) and 12.3 µM (active)
17,Oc1ccc(Cl)cc1Cc1ccccc1,49.6 µM (active) and inactive

row,Structure (SMILES),Potency
1,C[N+](C)(C)C,inactive
2,CCCCCCCCCc1ccc(O)cc1,39.3 µM (active) and 54.9 µM (active)
3,COc1ccc(CO)cc1,inactive
4,CCOP(=S)(OCC)SCSC(C)(C)C,inactive
5,O=[N+]([O-])c1ccc(Nc2ccccc2)cc1,inactive
6,CC[n+]1c(-c2ccccc2)c2cc(N)ccc2c2ccc(N)cc21,21.8 µM (active) and inactive
7,CC(C)=CC1C(C(=O)OCN2C(=O)C3=C(CCCC3)C2=O)C1(C)C (centres undefined),inactive
8,CN(C)c1nc(=O)n(C2CCCCC2)c(=O)n1C,inactive
9,NC(=O)CN1CCCC1=O,inactive
10,C[N+](C)(C)CC(=O)[O-],inactive
11,NN=C(N)N,inactive
12,[CH3][Sn]([Cl])([Cl])[Cl],inactive
13,COC(=O)Nc1nc2ccccc2[nH]1,inactive
14,CC(C)(c1ccccc1)c1ccc(O)c(C(C)(C)c2ccccc2)c1,21.7 µM (active) and 21.9 µM (active)
15,CNC(=O)CSP(=S)(OC)OC,inactive
16,C[C@]12CCC(=O)C=C1CC[C@@H]1[C@@H]2CC[C@@]2(C)[C@H]1CC[C@]2(C)O,inactive
17,CCC[CH2][Sn]([Cl])([Cl])[CH2]CCC,624 nM (active) and 977 nM (active)
